# Measured values: the supplement of paper PMC10037445
# Over roughly 2,900 compounds, “NF-kB SEAP reporter activity, fold change vs agonist alone” has its median near 0.99; the highest 2% begin near 2.6. The full list was thinned out, with the highest values kept by preference.
# Key:
# RAW-Dual [1] = experiment: NF-kB SEAP reporter activity, fold change vs agonist alone; cytotoxicity flag (confluency mask): not cytotoxic; higher = enhanced NF-kB activity
# Outline: (§1)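 Library stock was pin-tooled at 50 nL into 384-well plates of RAW-Dual macrophages (50,000 cells/well, DMEM), followed 1 h later by a PRR agonist, and the cells were kept at 37 °C, 5% CO2. Supernatant collected after 20 hours was read for IRF by QuantiLuc luminescence and for NF-κB by QuantiBlue absorbance at 620 nm. Reporter activity is fold change over agonist-alone wells, and a well counted as cytotoxic when its IncuCyte confluency was below 70% of agonist controls in both mask sets.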
# RAW-Dual [2] = experiment: NF-kB SEAP reporter activity, fold change vs agonist alone; higher = enhanced NF-kB activity
# Outline: as §1
# RAW-Dual [3] = experiment: NF-kB SEAP reporter activity, fold change vs agonist alone; cytotoxicity flag (confluency mask): cytotoxic (confluency <70% of control); higher = enhanced NF-kB activity
# Outline: as §1
# [4] = agonist: ODN 1826 (TLR9) 0.5 ug/mL
# [5] = agonist: Pam2CSK4 (TLR2/6) 0.1 ug/mL
# [6] = agonist: Pam3CSK4 (TLR2/1) 0.1 ug/mL
# [7] = library stock concentration (final ~1000-fold dilution): 10 mM, cytotoxicity flag (confluency mask): not cytotoxic, agonist: Imiquimod (TLR7) […]
# [8] = library stock concentration (final ~1000-fold dilution): 10 mM, cytotoxicity flag (confluency mask): not cytotoxic, agonist: MPLA (TLR4) […]
# [9] = library stock concentration (final ~1000-fold dilution): 10 mM water, cytotoxicity flag (confluency mask): not cytotoxic, agonist: MPLA (TLR4) […]
# [10] = library stock concentration (final ~1000-fold dilution): 10 mM, cytotoxicity flag (confluency mask): cytotoxic (confluency <70% of control), agonist: Imiquimod (TLR7) […]
# [11] = library stock concentration (final ~1000-fold dilution): 10 mM, cytotoxicity flag (confluency mask): cytotoxic (confluency <70% of control), agonist: MPLA (TLR4) […]
structure (smiles),measurement,setting,value
Cc1c(C(=O)Nc2ccc(N3CC(C)OC(C)C3)nc2)cccc1-c1ccc(OC(F)(F)F)cc1 (stereo not given) (library stock concentration (final ~1000-fold dilution): 10 mM),NF-kB SEAP reporter activity,RAW-Dual [1]; agonist: LPS (TLR4) 0.1 ug/mL,1.13
same,NF-kB SEAP reporter activity,RAW-Dual [1]; [4],1.35
same,NF-kB SEAP reporter activity,RAW-Dual [1]; [5],0.839
same,NF-kB SEAP reporter activity,RAW-Dual [1]; [6],1.12
Cc1c(C(=O)Nc2ccc(N3CC(C)OC(C)C3)nc2)cccc1-c1ccc(OC(F)(F)F)cc1 (stereo not given),NF-kB SEAP reporter activity,RAW-Dual [2]; [7],0.808
same,NF-kB SEAP reporter activity,RAW-Dual [2]; [8],0.657
N=C(N)NCCN1CCCCCCC1.O=S(=O)(O)O (library stock concentration (final ~1000-fold dilution): 10 mM water),NF-kB SEAP reporter activity,RAW-Dual [1]; agonist: LPS (TLR4) 0.1 ug/mL,1.13
same,NF-kB SEAP reporter activity,RAW-Dual [1]; [4],1.05
same,NF-kB SEAP reporter activity,RAW-Dual [1]; [5],1.06
same,NF-kB SEAP reporter activity,RAW-Dual [1]; [6],0.972
N=C(N)NCCN1CCCCCCC1.O=S(=O)(O)O,NF-kB SEAP reporter activity,RAW-Dual [2]; [9],1.05
CC1CC(=O)Nc2cccc(-c3ccc4c(c3)c(-c3cnn(C)c3)nn4C)c2N1 (stereo not given) (library stock concentration (final ~1000-fold dilution): 10 mM),NF-kB SEAP reporter activity,RAW-Dual [1]; agonist: LPS (TLR4) 0.1 ug/mL,3.26
same,NF-kB SEAP reporter activity,RAW-Dual [1]; [4],2.08
same,NF-kB SEAP reporter activity,RAW-Dual [1]; [5],0.673
same,NF-kB SEAP reporter activity,RAW-Dual [1]; [6],1.28
CC1CC(=O)Nc2cccc(-c3ccc4c(c3)c(-c3cnn(C)c3)nn4C)c2N1 (stereo not given),NF-kB SEAP reporter activity,RAW-Dual [2]; [7],1.46
same,NF-kB SEAP reporter activity,RAW-Dual [2]; [8],2.15
Cc1nc[nH]c1CN1CCc2c(c3ccccc3n2C)C1=O.Cl (library stock concentration (final ~1000-fold dilution): 2 mM water),NF-kB SEAP reporter activity,RAW-Dual [1]; agonist: LPS (TLR4) 0.1 ug/mL,1.14
same,NF-kB SEAP reporter activity,RAW-Dual [1]; [4],1.09
same,NF-kB SEAP reporter activity,RAW-Dual [1]; [5],1.15
same,NF-kB SEAP reporter activity,RAW-Dual [1]; [6],0.961
Cc1nc[nH]c1CN1CCc2c(c3ccccc3n2C)C1=O.Cl,NF-kB SEAP reporter activity,"RAW-Dual [2]; library stock concentration (final ~1000-fold dilution): 2 mM water, cytotoxicity flag (confluency mask): not cytotoxic, agonist: MPLA (TLR4) […]",1.06
NC(CSCCCO)C(=O)O (stereo not given) (library stock concentration (final ~1000-fold dilution): 10 mM water),NF-kB SEAP reporter activity,RAW-Dual [1]; agonist: LPS (TLR4) 0.1 ug/mL,1.11
same,NF-kB SEAP reporter activity,RAW-Dual [1]; [4],1.09
same,NF-kB SEAP reporter activity,RAW-Dual [1]; [5],1.22
same,NF-kB SEAP reporter activity,RAW-Dual [1]; [6],1.09
NC(CSCCCO)C(=O)O (stereo not given),NF-kB SEAP reporter activity,"RAW-Dual [2]; library stock concentration (final ~1000-fold dilution): 10 mM water, cytotoxicity flag (confluency mask): not cytotoxic, agonist: Imiquimod (TLR7) […]",0.937
same,NF-kB SEAP reporter activity,RAW-Dual [2]; [9],1.04
C=CC1(C)CC(OC(=O)CSC(C)(C)CNC(=O)C(N)C(C)C)C2(C)C(C)CCC3(CCC(=O)C32)C(C)C1O.Cl (stereo not given),NF-kB SEAP reporter activity,RAW-Dual [2]; [7],0.86
same,NF-kB SEAP reporter activity,RAW-Dual [2]; [8],1.25
C=CC1(C)CC(OC(=O)CSC(C)(C)CNC(=O)C(N)C(C)C)C2(C)C(C)CCC3(CCC(=O)C32)C(C)C1O.Cl (stereo not given) (library stock concentration (final ~1000-fold dilution): 10 mM),NF-kB SEAP reporter activity,RAW-Dual [1]; agonist: LPS (TLR4) 0.1 ug/mL,1.22
same,NF-kB SEAP reporter activity,RAW-Dual [1]; [4],0.971
same,NF-kB SEAP reporter activity,RAW-Dual [1]; [5],0.669
same,NF-kB SEAP reporter activity,RAW-Dual [1]; [6],0.845
CCCCCCCCCCCCCCCC(=O)NC(CCSC)C(=O)NCC(=O)NC(Cc1ccc(O)cc1)C(=O)NC(CCC(N)=O)C(=O)NC(CCCCN)C(=O)NC(CCCCN)C(=O)NC(CC(C)C)C(=O)NC(CCCNC(=N)N)C(=O)NC(CO)C(=O)NC(CCSC)C(=O)NC(C(=O)NC(CC(=O)O)C(=O)NC(CCCCN)C(=O)NC(Cc1ccc(O)cc1)C(=O)NC(CCCNC(=N)N)C(=O)NC(CC(C)C)C(=O)O)C(C)O (stereo not given) (library stock concentration (final ~1000-fold dilution): 10 mM),NF-kB SEAP reporter activity,RAW-Dual [3]; agonist: LPS (TLR4) 0.1 ug/mL,0.885
same,NF-kB SEAP reporter activity,RAW-Dual [3]; [4],0.714
same,NF-kB SEAP reporter activity,RAW-Dual [3]; [5],0.614
same,NF-kB SEAP reporter activity,RAW-Dual [3]; [6],0.68
CCCCCCCCCCCCCCCC(=O)NC(CCSC)C(=O)NCC(=O)NC(Cc1ccc(O)cc1)C(=O)NC(CCC(N)=O)C(=O)NC(CCCCN)C(=O)NC(CCCCN)C(=O)NC(CC(C)C)C(=O)NC(CCCNC(=N)N)C(=O)NC(CO)C(=O)NC(CCSC)C(=O)NC(C(=O)NC(CC(=O)O)C(=O)NC(CCCCN)C(=O)NC(Cc1ccc(O)cc1)C(=O)NC(CCCNC(=N)N)C(=O)NC(CC(C)C)C(=O)O)C(C)O (stereo not given),NF-kB SEAP reporter activity,RAW-Dual [2]; [10],1.02
same,NF-kB SEAP reporter activity,RAW-Dual [2]; [11],1.02
COc1ccc(Oc2cc(NCCC(F)(F)F)c3ncc(-c4ccc(C(=O)NC5CC5)c(C)c4)n3n2)c(F)c1F,NF-kB SEAP reporter activity,RAW-Dual [2]; [7],1.19
same,NF-kB SEAP reporter activity,RAW-Dual [2]; [8],1.32
COc1ccc(Oc2cc(NCCC(F)(F)F)c3ncc(-c4ccc(C(=O)NC5CC5)c(C)c4)n3n2)c(F)c1F (library stock concentration (final ~1000-fold dilution): 10 mM),NF-kB SEAP reporter activity,RAW-Dual [1]; agonist: LPS (TLR4) 0.1 ug/mL,2.44
same,NF-kB SEAP reporter activity,RAW-Dual [1]; [4],1.78
same,NF-kB SEAP reporter activity,RAW-Dual [1]; [5],0.636
same,NF-kB SEAP reporter activity,RAW-Dual [1]; [6],0.913
COc1cccc(CCc2ccccc2OCC(CN(C)C)OC(=O)CCC(=O)O)c1.Cl (stereo not given) (library stock concentration (final ~1000-fold dilution): 10 mM),NF-kB SEAP reporter activity,RAW-Dual [1]; agonist: LPS (TLR4) 0.1 ug/mL,1.33
same,NF-kB SEAP reporter activity,RAW-Dual [1]; [4],0.733
same,NF-kB SEAP reporter activity,RAW-Dual [1]; [5],1.03
same,NF-kB SEAP reporter activity,RAW-Dual [1]; [6],0.924
COc1cccc(CCc2ccccc2OCC(CN(C)C)OC(=O)CCC(=O)O)c1.Cl (stereo not given),NF-kB SEAP reporter activity,RAW-Dual [2]; [7],1.22
same,NF-kB SEAP reporter activity,RAW-Dual [2]; [8],1.03
Cc1cc(C)cc(C(=O)NOCCCCCC(=O)NO)c1,NF-kB SEAP reporter activity,RAW-Dual [2]; [10],1.41
same,NF-kB SEAP reporter activity,RAW-Dual [2]; [11],2.74
Cc1cc(C)cc(C(=O)NOCCCCCC(=O)NO)c1 (library stock concentration (final ~1000-fold dilution): 10 mM),NF-kB SEAP reporter activity,RAW-Dual [3]; agonist: LPS (TLR4) 0.1 ug/mL,5.28
same,NF-kB SEAP reporter activity,RAW-Dual [3]; [4],2.33
same,NF-kB SEAP reporter activity,RAW-Dual [3]; [5],0.935
same,NF-kB SEAP reporter activity,RAW-Dual [3]; [6],1.43
Cc1cc(Cl)ccc1OCCCC(=O)NO,NF-kB SEAP reporter activity,RAW-Dual [2]; [7],1.35
same,NF-kB SEAP reporter activity,RAW-Dual [2]; [8],1.31
Cc1cc(Cl)ccc1OCCCC(=O)NO (library stock concentration (final ~1000-fold dilution): 10 mM),NF-kB SEAP reporter activity,RAW-Dual [1]; agonist: LPS (TLR4) 0.1 ug/mL,1.51
same,NF-kB SEAP reporter activity,RAW-Dual [1]; [4],0.823
same,NF-kB SEAP reporter activity,RAW-Dual [1]; [5],0.939
same,NF-kB SEAP reporter activity,RAW-Dual [1]; [6],0.726
CNC(C)C(=O)NC1CN(C(=O)CC(C)C)CCC2CCC(C(=O)NC(c3ccccc3)c3ccccc3)N2C1=O (stereo not given) (library stock concentration (final ~1000-fold dilution): 10 mM),NF-kB SEAP reporter activity,RAW-Dual [1]; agonist: LPS (TLR4) 0.1 ug/mL,0.854
same,NF-kB SEAP reporter activity,RAW-Dual [1]; [4],1.1
same,NF-kB SEAP reporter activity,RAW-Dual [1]; [5],0.925
same,NF-kB SEAP reporter activity,RAW-Dual [1]; [6],1.08
CNC(C)C(=O)NC1CN(C(=O)CC(C)C)CCC2CCC(C(=O)NC(c3ccccc3)c3ccccc3)N2C1=O (stereo not given),NF-kB SEAP reporter activity,RAW-Dual [2]; [7],0.948
same,NF-kB SEAP reporter activity,RAW-Dual [2]; [8],0.82
